Assay results taken from the supplement of paper PMC4466140.

Assays:
Assay in all cases: SPOT peptide array binding signal intensity (averaged, normalized) (arbitrary units (background-subtracted, floor 0; scale differs between SH3 domains)); higher = stronger binding of the SH3 domain to the peptide
[1] = target: AgAbp1
Outline: (§1)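 GST-fused SH3 domains from four yeast species were expressed in E. coli BL21(DE3), purified on glutathione Sepharose and incubated at 10 μg/ml overnight at 4°C in TBS-based blocking buffer on cellulose membranes carrying synthetic 15-mer peptides, with cysteines replaced by serines. Bound protein was detected with anti-GST antibody, an HRP anti-mouse secondary and luminol, then imaged and quantified with Genespotter. Binding signal is the normalized, background-subtracted spot intensity averaged over replicates, in arbitrary units that differ between domains.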

[2] = target: AgBbc1
Outline: as §1

[3] = target: AgBem1-D1
Outline: as §1

[4] = target: AgBzz1-D1
Outline: as §1

[5] = target: AgBzz1-D2
Outline: as §1

[6] = target: AgCyk3
Outline: as §1

[7] = target: AgFus1
Outline: as §1

[8] = target: AgHof1
Outline: as §1

[9] = target: AgHse1
Outline: as §1

[10] = target: AgLsb1
Outline: as §1

[11] = target: AgLsb4
Outline: as §1

[12] = target: AgMyo5
Outline: as §1

[13] = target: AgNbp2
Outline: as §1

[14] = target: AgRvs167
Outline: as §1

[15] = target: AgSho1
Outline: as §1

[16] = target: AgSla1-D1-D2
Outline: as §1

[17] = target: AgSla1-D3
Outline: as §1

[18] = target: CaAbp1-D1
Outline: as §1

[19] = target: CaAbp1-D2
Outline: as §1

[20] = target: CaBbc1
Outline: as §1

[21] = target: CaBem1-D1
Outline: as §1

[22] = target: CaBzz1-D1
Outline: as §1

[23] = target: CaBzz1-D2
Outline: as §1

[24] = target: CaCyk3
Outline: as §1

[25] = target: CaFus1
Outline: as §1

[26] = target: CaHof1
Outline: as §1

[27] = target: CaHse1
Outline: as §1

[28] = target: CaLsb1
Outline: as §1

[29] = target: CaLsb4
Outline: as §1

[30] = target: CaMyo5
Outline: as §1

[31] = target: CaNbp2
Outline: as §1

[32] = target: CaRvs167
Outline: as §1

[33] = target: CaRvs167-3
Outline: as §1

[34] = target: CaSho1
Outline: as §1

[35] = target: CaSla1-D1-D2
Outline: as §1

[36] = target: CaSla1-D3
Outline: as §1

[37] = target: ScAbp1
Outline: as §1

[38] = target: ScBbc1
Outline: as §1

[39] = target: ScBem1-D1
Outline: as §1

[40] = target: ScBzz1-D1
Outline: as §1

[41] = target: ScBzz1-D2
Outline: as §1

[42] = target: ScCyk3
Outline: as §1

[43] = target: ScFus1
Outline: as §1

[44] = target: ScHof1
Outline: as §1

[45] = target: ScHse1
Outline: as §1

[46] = target: ScLsb1
Outline: as §1

[47] = target: ScLsb2
Outline: as §1

[48] = target: ScLsb3
Outline: as §1

[49] = target: ScLsb4
Outline: as §1

[50] = target: ScMyo3
Outline: as §1

[51] = target: ScMyo5
Outline: as §1

[52] = target: ScNbp2
Outline: as §1

[53] = target: ScPex13
Outline: as §1

[54] = target: ScRvs167
Outline: as §1

[55] = target: ScSho1
Outline: as §1

[56] = target: ScSla1-D1-D2
Outline: as §1

[57] = target: ScSla1-D3
Outline: as §1

[58] = target: SpAbp1-D1
Outline: as §1

[59] = target: SpBbc1
Outline: as §1

[60] = target: SpBzz1-D1
Outline: as §1

[61] = target: SpBzz1-D2
Outline: as §1

[62] = target: SpCyk3
Outline: as §1

[63] = target: SpHof1
Outline: as §1

[64] = target: SpHof1-2
Outline: as §1

[65] = target: SpHof1-3
Outline: as §1

[66] = target: SpHse1
Outline: as §1

[67] = target: SpLsb1
Outline: as §1

[68] = target: SpLsb4
Outline: as §1

[69] = target: SpMyo1
Outline: as §1

[70] = target: SpNbp2
Outline: as §1

[71] = target: SpPex13
Outline: as §1

[72] = target: SpRvs167
Outline: as §1

[73] = target: SpSla1-D1-D2
Outline: as §1

[74] = target: SpSla1-D3
Outline: as §1

B1: unnamed (peptide)
chain: VFQFQMPTTPISTKM
SPOT peptide array binding signal intensity [1]: ≤ 0
SPOT peptide array binding signal intensity [2]: 10
SPOT peptide array binding signal intensity [3]: 132
SPOT peptide array binding signal intensity [4]: 22.5
SPOT peptide array binding signal intensity [5]: 9
SPOT peptide array binding signal intensity [6]: 1
SPOT peptide array binding signal intensity [7]: 346
SPOT peptide array binding signal intensity [8]: 5
SPOT peptide array binding signal intensity [9]: 428
SPOT peptide array binding signal intensity [10]: 2
SPOT peptide array binding signal intensity [11]: ≤ 0
SPOT peptide array binding signal intensity [12]: 14.8
SPOT peptide array binding signal intensity [13]: 344
SPOT peptide array binding signal intensity [14]: 1.33
SPOT peptide array binding signal intensity [15]: 251
SPOT peptide array binding signal intensity [16]: 1.5
SPOT peptide array binding signal intensity [17]: 3
SPOT peptide array binding signal intensity [18]: 59
SPOT peptide array binding signal intensity [19]: 116
SPOT peptide array binding signal intensity [20]: 34
SPOT peptide array binding signal intensity [21]: 111
SPOT peptide array binding signal intensity [22]: 152
SPOT peptide array binding signal intensity [23]: 101
SPOT peptide array binding signal intensity [24]: 13
SPOT peptide array binding signal intensity [25]: 820
SPOT peptide array binding signal intensity [26]: 0.5
SPOT peptide array binding signal intensity [27]: 303
SPOT peptide array binding signal intensity [28]: 2.5
SPOT peptide array binding signal intensity [29]: 407
SPOT peptide array binding signal intensity [30]: 92.8
SPOT peptide array binding signal intensity [31]: 985
SPOT peptide array binding signal intensity [32]: 32.7
SPOT peptide array binding signal intensity [33]: 4.5
SPOT peptide array binding signal intensity [34]: 922
SPOT peptide array binding signal intensity [35]: 404
SPOT peptide array binding signal intensity [36]: 454
SPOT peptide array binding signal intensity [37]: 4
SPOT peptide array binding signal intensity [38]: ≤ 0
SPOT peptide array binding signal intensity [39]: 1
SPOT peptide array binding signal intensity [40]: 10
SPOT peptide array binding signal intensity [41]: 25
SPOT peptide array binding signal intensity [42]: 13
SPOT peptide array binding signal intensity [43]: 327
SPOT peptide array binding signal intensity [44]: ≤ 0
SPOT peptide array binding signal intensity [45]: 254
SPOT peptide array binding signal intensity [46]: 46.5
SPOT peptide array binding signal intensity [47]: ≤ 0
SPOT peptide array binding signal intensity [48]: 282
SPOT peptide array binding signal intensity [49]: 124
SPOT peptide array binding signal intensity [50]: 20.8
SPOT peptide array binding signal intensity [51]: 8
SPOT peptide array binding signal intensity [52]: 636
SPOT peptide array binding signal intensity [53]: 186
SPOT peptide array binding signal intensity [54]: 11.8
SPOT peptide array binding signal intensity [55]: 530
SPOT peptide array binding signal intensity [56]: 245
SPOT peptide array binding signal intensity [57]: 228
SPOT peptide array binding signal intensity [58]: 21
SPOT peptide array binding signal intensity [59]: 2.5
SPOT peptide array binding signal intensity [60]: 324
SPOT peptide array binding signal intensity [61]: 4.25
SPOT peptide array binding signal intensity [62]: 4
SPOT peptide array binding signal intensity [63]: 52.5
SPOT peptide array binding signal intensity [64]: 36.5
SPOT peptide array binding signal intensity [65]: 18.5
SPOT peptide array binding signal intensity [66]: 456
SPOT peptide array binding signal intensity [67]: 4.5
SPOT peptide array binding signal intensity [68]: 349
SPOT peptide array binding signal intensity [69]: 85.5
SPOT peptide array binding signal intensity [70]: 272
SPOT peptide array binding signal intensity [71]: 124
SPOT peptide array binding signal intensity [72]: 27
SPOT peptide array binding signal intensity [73]: 3
SPOT peptide array binding signal intensity [74]: 297
